Results published in PubChem BioAssay AID624256 (NMMLSC, 2012).
Hit rate of the full screen: of about 360,000 compounds, about 3,700 (1%) were called active. Another 2% or so got no clear call; they are omitted.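 How the source made its calls: active means normalized GFP-positive differentiation at or above the plate's own cutoff, the solvent-only control mean plus 3 SD; inconclusive means no clear call, values can overlap the other calls; inactive means the rest.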 For the sample, actives were picked, then their nearest neighbours and some compounds at random.

assay: induction of myeloid progenitor differentiation, primary screen, cell-based, flow cytometry, MLPCN library (AID 624256); details: ER-HoxA9 myeloid progenitors, lysozyme-GFP differentiation, at 10 µM; GFP+ MAC1+ double positive: measured here: differentiation confirmed by MAC1 staining, stronger effect = higher value; normalized GFP-positive differentiation: stronger effect = higher value;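 on GFP+ MAC1+ double positive: cells exposed to compound for four days before flow analysis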;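 on normalized GFP-positive differentiation: cells exposed to compound for four days before flow analysis; 0% = DMSO wells and 100% = fulvestrant positive control at 5 µM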

| SMILES | GFP+ MAC1+ double positive | outcome | normalized GFP-positive differentiation |
| --- | --- | --- | --- |
| O=C(C[C@H]1CC[C@@H](NC(=O)c2ccncc2)[C@@H](CO)O1)NCC1CC1 | 0.9% | inactive |  |
| FC(F)(F)c1cccc(-c2nc3ccccc3n2C(c2ccccc2)c2nc3ccccc3[nH]2)c1 (stereo not given) | 3.2% | inactive |  |
| CNc1nc2c(C)cccn2c(=O)c1C=Nc1ccc(OC)cc1 | 0.6% | inactive |  |
| Cc1ccc(-n2c(SCC(=O)Nc3ncc(Cl)cc3Cl)nc3ccccc32)cc1 | 11.5% |  | 162% (active) |
| CC(=O)C1=CCC(c2ccccc2)N(S(=O)(=O)c2ccc(C)cc2)C1 (stereo not given) | 1.6% | inactive |  |
| c1ccc2cc3c(NCCN4CCOCC4)ccnc3cc2c1 | 8.7% |  | 189% (active) |
| COc1ccc(CNC(=O)C2(CC3CC(c4ccccc4)=NO3)CCN(C(=O)c3cccc(O)c3)CC2)cc1 (stereo not given) | 1.8% | inactive |  |
| Cc1cc(NC(=O)CSc2nc3c(cc2C#N)CCCCC3)no1 | 0% | inactive |  |
| CCc1noc(C)c1C(=O)OCC(=O)c1ccc(NC(=O)CC(C)C)cc1 | 1.1% | inactive |  |
| CCc1ccc(CN(C)C(=O)CCc2nnc(-c3ccc(-c4ccccc4)cc3)o2)nc1 | 0.1% | inactive |  |
| Cc1cc(=O)oc(C)c1C(=O)NCCN(C)Cc1ccccc1 | 0.6% | inactive |  |
| CCCCNC(=O)OC1CC2CC1[C@H]1CCCCN1C2=O (stereo not given in full) | 0.8% | inactive |  |
| CCCCn1nnnc1C(c1cc2ccccc2o1)N(C)Cc1ccc(Cl)c(Cl)c1 (stereo not given) | 0.9% | inactive |  |
| CC1(C(=O)NS(=O)(=O)c2ccccc2Cl)CCN1C(=O)c1cccc(F)c1 (stereo not given) | 0.8% | inactive |  |
| Cc1ccc2cc(CN(c3ccc(C)c(C)c3)S(C)(=O)=O)c(=O)[nH]c2c1 | 0.3% | inactive |  |
| CC(C)C1C(=O)N(Cc2cn(CCC3OCCO3)nn2)CCS(=O)(=O)N1Cc1ccc(-c2ccccc2C(F)(F)F)cc1 (stereo not given) | 1.5% | inactive |  |
| COc1ccc(NC(=O)[C@H](NC(=O)[C@@H]2Cc3ccccc3CN2)c2ccccc2)cc1 | 3.2% | inactive |  |
| Cc1ccc(S(=O)(=O)N2[C@@H](Cc3ccccc3)CO[C@H]2CC(=O)OCc2ccccc2)cc1 | 5.9% | inactive |  |
| O=C(NCC1CCCCC1)NCC1CCCCC1 | 5.3% |  | 9.67% (active) |
| Cc1cc(=O)oc2ccc(OCC(=O)O)cc12 | 2.2% | inactive |  |
| Cc1cc(NC(=O)CSc2nc(C(C)C)nc3sc4c(c23)CCC(C)C4)no1 (stereo not given) | 6.9% |  | 29.7% (active) |
| Cc1cc(O)ccc1-c1cc(C(=O)NCc2cc(C(F)(F)F)cc(C(F)(F)F)c2)[nH]n1 | 0.4% | inactive |  |

| SMILES | GFP+ MAC1+ double positive | outcome | normalized GFP-positive differentiation |
| --- | --- | --- | --- |
| CC(C)C[C@@H]1Cc2[nH][nH]c(=O)c2[C@H](CCc2ccccc2)O1 | 0.9% | inactive |  |
| CC1(C(=O)NS(=O)(=O)c2ccccc2)CCN1C(=O)c1ccccc1 (stereo not given) | 0.9% | inactive |  |
| CC1Cc2ccccc2N1S(=O)(=O)c1cccc(C(=O)OCC(=O)N2CCOCC2)c1 (stereo not given) | 1% | inactive |  |
| O=C(NC1CCCCC1)C(c1cc2ccccc2o1)n1c(=O)c(-c2ccco2)nc2ccccc21 (stereo not given) | 5.6% | inactive |  |
| C=CCC[C@H](CCCCC)OC(=O)/C=C/[C@H](O)[C@@H](O)C[C@@H](O)CC=C | 1.1% | inactive |  |
| O=C(COC(=O)c1ccccc1O)NCc1ccco1 | 0.8% | inactive |  |
| CCN(C(=O)COC(=O)c1ccccc1O)c1cccc2ccccc12 | 0.7% |  | 11.2% (active) |
| Oc1ccccc1C1=NN(c2ccccc2)C(c2ccccc2)C1 (stereo not given) | 0.2% | inactive |  |
| O=C(c1ccc(Oc2ccc(Cl)cc2)c([N+](=O)[O-])c1)N1CCCC1 | 0.9% | inactive |  |
| CSc1ncccc1C(=O)NCc1ccccc1Cl | 0.9% | inactive |  |
| Cc1cccc(C)c1NC(=O)C(c1ccc(C(F)(F)F)cc1)n1c(=O)c(-c2ccco2)nc2ccccc21 (stereo not given) | 2.6% | inactive |  |
| COc1ccc(NC(=O)Cn2nnc(C(=O)NCCc3ccc(OC)c(OC)c3)c2N)cc1 | 1% | inactive |  |
| CC(C)(C)OC(=O)CNC(=O)c1[nH]cnc1C(=O)N[C@@H](Cc1ccccc1)C(=O)OCc1ccccc1 | 10% |  | 21.4% (active) |
| O=C(NNc1c2ccccc2nc2ccccc12)c1cc2ccccc2cc1O | 2.5% |  | 28.5% (active) |
| c1ccc2c(CCN3CCNC[C@H]3Cc3cccc4ccccc34)cccc2c1 | 6% | inactive |  |
| CN1C(=O)c2cccc3c(N)ccc(c23)C1=O | 1.9% |  | 96.2% (active) |
| COC(=O)[C@]12CCCCC=C1N(Cc1ccco1)C(=O)[C@H](CC(=O)NCCCCc1ccccc1)C2 | 0.4% | inactive |  |
| CCC(C(=O)Nc1c(C)cccc1C)n1c(-c2cc(C)cs2)nc2ccccc21 (stereo not given) | 3.7% | inactive |  |
| CC1(C(=O)NCc2ccccc2)CSCC(=O)N1CCCN1CCOCC1 (stereo not given) | 4% | inactive |  |
| COc1ccccc1CN1CCCC(N2CCN(c3ccc(F)cc3)CC2)C1 (stereo not given) | 0.5% | inactive |  |
| CCc1nc2c(OCCOc3ccc(F)cc3)cccn2c1N(C)C(=O)c1ccccc1F | 0.6% | inactive |  |
| Cc1ccc2nc(NC(=O)C3CSC4(C)CCC(=O)N34)sc2c1 (stereo not given) | 1.7% | inactive |  |

| SMILES | GFP+ MAC1+ double positive | outcome | normalized GFP-positive differentiation |
| --- | --- | --- | --- |
| COCCNc1ncnc2c1ncn2[C@H]1CN(CCN2CCOCC2)C[C@@H](CO)O1 | 1.1% | inactive |  |
| Cc1ccc(NC(=O)[C@H](Cc2ccccc2)NC(=O)CC[C@H]2O[C@@H](n3ccc(=O)[nH]c3=O)[C@H](O)[C@@H]2O)cc1C | 0.8% | inactive |  |
| CN(C)N1C(N)=C(C#N)C(c2ccc(Br)cc2)C2=C1CCCC2=O (stereo not given) | 0.4% | inactive |  |
| O=C(CSc1cccc[n+]1[O-])c1ccc(Cl)cc1 | 0.4% | inactive |  |
| CCC(=O)N1Cc2cc(C(=O)NCc3cccc(F)c3)nc(-c3cccc(C4=CCCC4)c3)c2[C@H]1CCO | 0.5% | inactive |  |
| COc1cc(C2CC(=O)c3cnc(NC(C)=O)nc3C2)cc(OC)c1OC (stereo not given) | 0.9% | inactive |  |
| COC(=O)C1(C(=O)OC)C[C@H](c2ccccc2)N(Cc2ccccc2OC)[C@@H]1c1ccccc1 | 1.5% | inactive |  |
| Cc1cccc(CNC(=O)c2sc(=O)n(Cc3ccccc3C)c2C)c1 | 4.1% | inactive |  |
| O=S1(=O)C[C@@H](N2CCN(CCO)CC2)[C@H](COCc2ccccc2)N1 | 0.9% | inactive |  |
| O=C(O)COc1nsnc1N1CCOCC1 | 0% | inactive |  |
| Cc1cc(C)nc(SCc2nnc(SCC(=O)OC3CCCCC3)o2)n1 | 1.3% | inactive |  |
| COc1cc(OC)cc(C(=O)NCCCn2ccnc2)c1 | 0.7% | inactive |  |
| CCCCN(C=O)c1c(CC)nc2c(OCCC3CCCCC3)cccn12 | 0.7% | inactive |  |
| CN1OC[C@@H]2CN(C(=O)c3cccnc3)[C@H](c3ccc(N4CCCCC4)cc3)C[C@@H]21 | 1.2% | inactive |  |
| CCc1c(C)sc(NC(=O)c2cccs2)c1C(N)=O | 7.9% |  | 14.1% (active) |
| COc1ccccc1N1CCN(S(=O)(=O)CCNC(=O)c2ccc(OC(C)C)cc2)CC1 | 1% |  | 44.1% (active) |
| COc1cc(/C=C2/C(=O)NN(c3cccc(Cl)c3)C2=O)cc(Br)c1O | 11.4% |  | 287% (active) |
| COc1ccc(C(C(=O)Nc2c(C)cccc2C)N2CCN(c3ccc(C)cc3)CC2)cc1 (stereo not given) | 2% | inactive |  |
| O=C(NCc1ccccc1Cl)C(=O)NCC1CCCN1S(=O)(=O)c1cccs1 (stereo not given) | 0.7% | inactive |  |
| COC(=O)COc1ccc2c(c1C)O/C(=C\c1ccco1)C2=O | 0.6% | inactive |  |
| O=C(Cn1cc(-c2nnnn2-c2ccc(Cl)cc2)c(=O)c2ccccc21)c1ccccc1 | 7.2% |  | 37.5% (active) |
| CCc1nc2c(OCc3ccc(Cl)cc3Cl)cccn2c1N(C)C(=O)C(C)C | 1.8% | inactive |  |

| SMILES | GFP+ MAC1+ double positive | outcome | normalized GFP-positive differentiation |
| --- | --- | --- | --- |
| COc1ccc(S(=O)(=O)N2CCOCC2)cc1NC(=O)COc1ccccc1 | 0.8% | inactive |  |
| CC(C)(C)C1C/C(=C/c2ccco2)C(=O)/C(=C/c2ccco2)C1 (stereo not given) | 0.5% |  | 92.8% (active) |
| CN(Cc1cn(Cc2ccc(C(F)(F)F)cc2)nn1)C1CN(Cc2cn(Cc3ccc(C(F)(F)F)cc3)nn2)S(=O)(=O)C1 (stereo not given) | 1.6% | inactive |  |
| COc1cnc(-c2ccccn2)nc1Oc1ccc(C(C)(C)C)cc1 | 12.1% |  | 308% (active) |
| CN(C(=O)COC(=O)c1ccc(Br)o1)c1c(N)n(Cc2ccccc2)c(=O)[nH]c1=O | 0.6% | inactive |  |
| O=C(Nc1ccc2c(c1)OCCO2)C1c2ccccc2OCC(=O)N1Cc1ccccn1 (stereo not given) | 1.3% | inactive |  |
| CC1CCCCN1C(=O)Cn1c(=O)oc2cc(S(=O)(=O)N3CCCCC3)ccc21 (stereo not given) | 6.7% |  | 53.2% (active) |
| COc1ccc(C(O)C(O)(C(=O)OC(C)C)c2ccc(C)cc2)cc1 (stereo not given) | 2.5% | inactive |  |
| COc1ccc(/C=C(\C#N)C(=O)NCCCn2ccnc2)cc1 | 0.1% | inactive |  |
| CC1CCCN(C(=O)Cn2c(=O)oc3cc(S(=O)(=O)N4CCCCC4C)ccc32)C1 (stereo not given) | 2.1% | inactive |  |
| C=CCOc1ccc(/C=C/C(=O)OCC(=O)NC(C)c2ccc(F)cc2)cc1 (stereo not given) | 0.7% | inactive |  |
| COc1ccc(C(=O)C[n+]2ccc(C)cc2)cc1 | 0.2% | inactive |  |
| CCCCCNC(=O)C1C(=O)Nc2ccccc2C(=O)N1C(C)(C)C (stereo not given) | 0.8% | inactive |  |
| COC(=O)[C@]12CCCCC=C1N(Cc1cccc3ccccc13)C(=O)[C@H](CC(=O)N1CCOCC1)C2 | 0.7% | inactive |  |
| CC1(C(=O)O)CCCN(C(=O)/C=C/c2ccccc2)C1 (stereo not given) | 2.1% | inactive |  |
| CC(C)OC(=O)CC(=O)CC(O)c1cccc([N+](=O)[O-])c1 (stereo not given) | 3.1% | inactive |  |
| COCCCn1c(=O)/c(=C/c2ccccc2OC(C)C)s/c1=C(\C#N)C(=O)Nc1ccc(C(=O)O)cc1 | 2.8% |  | 20.2% (active) |
| CC1CCc2sc(C(=O)NCC(c3ccco3)N3CCCCC3)cc2C1 (stereo not given) | 0.5% | inactive |  |
| Cc1ccc(-c2ccnc3[nH]n(-c4ccccc4)c(=O)c23)cc1 | 0.4% |  | 17.5% (active) |
